In all, about 39,000 sequences were measured (“fluorescence intensity (a.u.)”: median about 4,300, highest 2% from about 39,000 on). Many of the other results were omitted from the sample, so the highest values are more common in it than they were.

In this assay the target is T1, OsSMF1 (Oryza sativa, UniProt Q6ZLB0 1-436).
T1 sequence: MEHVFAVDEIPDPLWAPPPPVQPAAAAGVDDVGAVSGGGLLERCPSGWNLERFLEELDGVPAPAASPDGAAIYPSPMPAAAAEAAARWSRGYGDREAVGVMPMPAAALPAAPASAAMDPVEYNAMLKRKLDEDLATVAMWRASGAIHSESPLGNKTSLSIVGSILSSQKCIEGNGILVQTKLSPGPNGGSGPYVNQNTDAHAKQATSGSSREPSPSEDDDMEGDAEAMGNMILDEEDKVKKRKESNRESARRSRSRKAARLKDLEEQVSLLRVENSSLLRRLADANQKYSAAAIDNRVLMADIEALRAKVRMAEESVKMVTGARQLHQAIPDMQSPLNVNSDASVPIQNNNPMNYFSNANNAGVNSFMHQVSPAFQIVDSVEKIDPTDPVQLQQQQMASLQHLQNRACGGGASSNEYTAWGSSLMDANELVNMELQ
Put plainly: protein-binding microarray (RPBM); PBS, 2% BSA, 51.3 ng/ul salmon testes DNA, 50 uM zinc acetate, 200 nM TF, 25 C, 1 h; high values mean tight binding. The conditions noted are these: protein: recombinant; tags: N-terminal polyhistidine and DsRed monomer fusion (pET32a); chain copies: 2; label: CyDye5-dUTP incorporated in the synthesized complementary strand; 3' TTTTT single-stranded linker to array surface; dsDNA, one strand shown. In outline: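 The binding signal for each feature is its fluorescence intensity in arbitrary units. An Axon 4000B scanner was used to read a custom Agilent array that had been made double-stranded with Cy5-dUTP primer extension, blocked with 2% BSA, incubated at 25 °C for 1 h with 200 nM protein in PBS, 2% BSA, salmon testes DNA and 50 µM zinc acetate, and washed. The protein was an N-terminal polyhistidine–DsRed transcription factor fusion from E. coli BL21-CodonPlus, purified on Ni–NTA.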
Regarding “GTATATGCGTCATGTGCGTCTTCCCTGTCACGAGTGCGTGCGGAGTCACCTAGTGCAG”, the binding signal is 7200 fluorescence intensity (a.u.).

Regarding “CTGTGCCGCTCGCTCGTTCGCTCTGTGACTGTACGTACATCGGAGTCACCTAGTGCAG”, the binding signal is 4590 fluorescence intensity (a.u.). Then “GCCACGTGGGATGAAGCCTAAGTCAACATCGCCACGTCAGCGGAGTCACCTAGTGCAG”, with 43200 fluorescence intensity (a.u.); and “CCAGCAGCCCCTCTCTCATCCATGGTAGTGCTCTGTCATGCGGAGTCACCTAGTGCAG”, with 3400 fluorescence intensity (a.u.); and “GTTCAATTCCTGCTGGATGCACGTGAACCGGAACGTTCCACGGAGTCACCTAGTGCAG”, with 52000 fluorescence intensity (a.u.). With “ATGGAGCCTGACGTGGCAGCATGTAGCTGGTCCACGTCACCGGAGTCACCTAGTGCAG”, the binding signal was 27400 fluorescence intensity (a.u.).

With “TGATACATTACTCAAGGAAACAGTCACACAGTCTATCACGCGGAGTCACCTAGTGCAG”, the binding signal is 3200 fluorescence intensity (a.u.). Then “AGGGCGCTTTTGGCTGACATGGCGCCTACGTGGCTTGTTTCGGAGTCACCTAGTGCAG”, with 28100 fluorescence intensity (a.u.); and “GTCTGGCTGCTGATGGTGATGATGCTGACTTGTGACGAGTCGGAGTCACCTAGTGCAG”, with 3620 fluorescence intensity (a.u.). Regarding “AAAAGTAATTTATAAATAAAATTTCTATATACGTGTTCTTCGGAGTCACCTAGTGCAG”, the binding signal was 3220 fluorescence intensity (a.u.). In the case of “GGTATTGCTGTATTTATTTTGGTGTGGTTGAGAGTCTAGTCGGAGTCACCTAGTGCAG”, the binding signal was 4096 fluorescence intensity (a.u.). Turning to “CAAGAGATAAGGAGCAATCGATCCAGCGTGGCGGCATGCACGGAGTCACCTAGTGCAG”, the binding signal was 3470 fluorescence intensity (a.u.).

Consider “ACGGTAGGAGCTGCAGCGGTCGGGGTGGGAGCAGGGGTCGCGGAGTCACCTAGTGCAG”, for which the binding signal was 3440 fluorescence intensity (a.u.). Then “AGAGCAGATCCCCTGTCACGCCGACGCCGCCGCCGCCACCCGGAGTCACCTAGTGCAG”, with 5410 fluorescence intensity (a.u.); and “CCCCATCCTAGATGGAACAACCACGTCATCTCATGGGTGACGGAGTCACCTAGTGCAG”, with 14800 fluorescence intensity (a.u.). On to “GTGCCTCCGTAGCAATGCCACGTCAGCATATGGAGCGGGTCGGAGTCACCTAGTGCAG”, for which the binding signal is 44600 fluorescence intensity (a.u.). Then “GATGAGATGAGGGAGATACCATCAGACTTGCACCAGATGGCGGAGTCACCTAGTGCAG”, with 3660 fluorescence intensity (a.u.); and “TGCTTCCCCTGTTCTGATCACCTGCGCACACGGGTGCTCACGGAGTCACCTAGTGCAG”, with 49200 fluorescence intensity (a.u.). As to “AGTAGTAGGGCGCGACACGCGTGTACGTTGCGATAGATGTCGGAGTCACCTAGTGCAG”, the binding signal was 3330 fluorescence intensity (a.u.). Consider “GAAACTCTAAATCTGCCATTACCCCAAGTACATCATTAGTCGGAGTCACCTAGTGCAG”, for which the binding signal is 3310 fluorescence intensity (a.u.). “GGGTTCGATTCCCCGCACCTCCAATATAAAACGTTTTCTTCGGAGTCACCTAGTGCAG”: the binding signal was 3420 fluorescence intensity (a.u.).

Regarding “TATAAGCACAATGCAGCCTAGTTGTTGCCGTGACCTGAGTCGGAGTCACCTAGTGCAG”, the binding signal was 3180 fluorescence intensity (a.u.). Then “CCCTTGTCCATCCGCCAACGCCACGTCACCTCCTCCGCTACGGAGTCACCTAGTGCAG”, with 52100 fluorescence intensity (a.u.); and “TAGGATGCCACGTCATCTCTCCCTTCCCCTCTCTCTCTCCCGGAGTCACCTAGTGCAG”, with 27000 fluorescence intensity (a.u.); and “ATTCGGTGGGTTGAGGCAGTGATGTGGTGAGAGGAGAAAGCGGAGTCACCTAGTGCAG”, with 3440 fluorescence intensity (a.u.). In the case of “TGGCACATTCTCATCGTATTTTCTTGTTGCTCTATGTATGCGGAGTCACCTAGTGCAG”, the binding signal was 3180 fluorescence intensity (a.u.). Regarding “TTTTCGGATCAAATTGCCACGTAAGCGCCACGTCAGATGACGGAGTCACCTAGTGCAG”, the binding signal was 16000 fluorescence intensity (a.u.). Regarding “CCGCCGTGAAGCACACCACCACCAACCCCATCGCTCCCTCCGGAGTCACCTAGTGCAG”, the binding signal is 64500 fluorescence intensity (a.u.).

In the case of “GCCTAACCCTAACCCTAGCCGCCACCGCTCAACCGCCTCCCGGAGTCACCTAGTGCAG”, the binding signal is 65100 fluorescence intensity (a.u.). Then “AAGAGCGTTTAAACAAGCTGTGGAGTCAGCAGATAGATTACGGAGTCACCTAGTGCAG”, with 3940 fluorescence intensity (a.u.); and “TATGACATCGGCTCAAAGATAAATGATATGTCATCGGCATCGGAGTCACCTAGTGCAG”, with 3540 fluorescence intensity (a.u.). Then “TATGTCAATACTGTATGCATATATTAACATAAAATATCTCCGGAGTCACCTAGTGCAG”, with 4760 fluorescence intensity (a.u.); and “TGCGATTTTAGACGATTATCGTGCGATTATCACGGTTATCCGGAGTCACCTAGTGCAG”, with 3360 fluorescence intensity (a.u.). With “TATGAAACCTGAAAACAACTTAACACGGGTGTCCTTCGTCCGGAGTCACCTAGTGCAG”, the binding signal is 17500 fluorescence intensity (a.u.). With “GAGAGGGGAAGGGCGCTAGTAAGAAGCGCTAAGGGATGAGCGGAGTCACCTAGTGCAG”, the binding signal was 3180 fluorescence intensity (a.u.). With “CAAAAGCCTCGCCGCGCACCACCACCCAGCTCTCTCCACTCGGAGTCACCTAGTGCAG”, the binding signal is 3640 fluorescence intensity (a.u.). In the case of “AGACCCAAGTCACTCTCTCCGCTCCAGTCTCCACTCTCCACGGAGTCACCTAGTGCAG”, the binding signal is 23100 fluorescence intensity (a.u.).

Consider “AATCCATAATTAGAGAATGTTTACTGTAGCATCACATAGGCGGAGTCACCTAGTGCAG”, for which the binding signal is 3290 fluorescence intensity (a.u.). On to “CTTTGCCACGGCGGTCTCTCGTCCTCTTCCTCCTCTCCGCCGGAGTCACCTAGTGCAG”, for which the binding signal was 4190 fluorescence intensity (a.u.). As to “TCGGCCAATGCGGAGCCGTCAGCTCTCCGCTGCTCGGCTACGGAGTCACCTAGTGCAG”, the binding signal was 44400 fluorescence intensity (a.u.). Take “AATACTGAATACTAGTGCAACGTCATTGAAAATTTTATCCCGGAGTCACCTAGTGCAG”: the binding signal was 5090 fluorescence intensity (a.u.). For the sequence “TGCAGCGCCCTCAGCGTTTTGCGCTGCCGTGGCCATCACGCGGAGTCACCTAGTGCAG”, the binding signal was 4300 fluorescence intensity (a.u.). Take “GCTGGGTTTTCGAGGAGGCCTGACTGGATCATACTCGACTCGGAGTCACCTAGTGCAG”: the binding signal was 3250 fluorescence intensity (a.u.).

Take “GGGAACATTGTGTGCCAAAATTGACTCACGAATATACAAGCGGAGTCACCTAGTGCAG”: the binding signal is 3340 fluorescence intensity (a.u.).

As for “CCGGATCTTCAGCAGAGTCGTGTCACCTGTTTTGATCGTTCGGAGTCACCTAGTGCAG”, the binding signal was 3890 fluorescence intensity (a.u.). As for “GATCTGACCTCCTCAGCCTCCTTCCCCAACTGTTCCACGCCGGAGTCACCTAGTGCAG”, the binding signal is 44800 fluorescence intensity (a.u.).

These data come from paper PMC7819943, “Rice protein-binding microarrays: a tool to detect cis-acting elements near promoter regions in rice”.
